# Measured values from PubChem BioAssay AID1259343 (VanderVen Lab, College of Veterinary Medicine, Cornell …, 2017).
# In all, about 6,200 compounds went through this assay and about 2,900 (47%) were called active. No stated cut-off is given here; in the data, active means inhibition above about 50%; inactive means the rest. The set was probably picked from earlier hits. This is one part of the list.
# Assay: Mycobacterium tuberculosis growth inhibition, primary screen (AID 1259343)
# Conditions: inhibition: at 10 µM, active compounds read high; outcome: 10 uM
row,Structure (SMILES),inhibition
1,COCC(=O)N1CCC(C(=O)Nc2ccc(Oc3ccccc3F)cc2)CC1,inactive
2,O=C(Nc1ccc(-c2ccccc2)cc1)N[C@@H](Cc1ccccc1)C(=O)N1CCC(C(=O)N2CCCCC2)CC1,76.3% (active)
3,O=C(NN=Cc1ccco1)c1cc(Br)ccc1O,98.8% (active)
4,CCCc1cc(=O)[nH]c(-n2nc(C)cc2NC(=O)Cc2ccccc2)n1,99.9% (active)
5,COc1ccc(Cl)c(NS(=O)(=O)c2cnc(Cl)n2C)c1,25.9% (inactive)
6,COc1ccc2c(=O)c(Oc3ccc(Cl)cc3)coc2c1,0.4% (inactive)
7,COc1ccc(C(=O)C=Cc2cccc(O)c2)cc1F,87.2% (active)
8,CCOc1ncccc1C(=O)NCc1ccc(C)c(F)c1,35.2% (inactive)
9,N#Cc1c(Cl)nsc1NC1CCSc2c(F)cccc21 (stereo not drawn),11.2% (inactive)
10,O=C(Nc1ccc(Oc2ccccc2)cc1)C1CC(=O)N(C2CC2)C1 (stereo not drawn),66.1% (active)
11,N#Cc1cccc(NC(=O)NCc2cc(F)cc(F)c2)c1,-9.78% (inactive)
12,Cc1cc(C)n(C(C)CNS(=O)(=O)c2ccc(Cl)cc2)n1 (stereo not drawn),inactive
13,CC(NC(=O)CN(C)CC(=O)Nc1ccc(Cl)c(Cl)c1)c1ccco1 (stereo not drawn),86.6% (active)
14,C[C@@H]1[C@H]2C[C@@H](C[C@H]1NC(=O)c1ccc(Nc3cccc(C(F)(F)F)c3)nc1)C2(C)C,6.48% (inactive)
15,Cc1cccc(C)c1OC1CCN(c2cncc(C(N)=O)n2)CC1,95.8% (active)
16,CCCC1=NN(C(C)=O)C(C(=O)NCCCN2CCCCC2C)O1 (stereo not drawn),-9.23% (inactive)
17,COC(C)c1ccc(-c2ccc(NC(=O)CN)c(F)c2)cc1 (stereo not drawn),70.7% (active)
18,O=C(NCCc1ccc(Br)s1)C1CCC1,-26.3% (inactive)
19,O=C(c1ccco1)N1CCCC2(CCCCC2)C1,-18% (inactive)
20,Cc1cc(NC(=O)Cn2cnc3c(nnn3-c3cccc(F)c3)c2=O)no1,87.4% (active)
21,CC(Nc1ccc(C#N)cn1)c1ccccc1Br (stereo not drawn),53% (active)
22,C=CCN=c1scc(-c2ccc(C)cc2)n1N=C(C)c1cccnc1,84.7% (active)
23,Cc1nc2cc(OCc3cc(C(=O)N4CCN(C)C(c5ccccc5)C4)no3)ccc2s1 (stereo not drawn),10.6% (inactive)

row,Structure (SMILES),inhibition
1,Cc1ccccc1CON=Cc1cccc([N+](=O)[O-])c1,54.1% (active)
2,CNC(=O)COc1ccc(/C=C/c2ccccc2)cc1,51.1% (active)
3,Cc1cc(C)c(S(=O)(=O)Nc2nc(C(F)(F)F)cs2)c(C)c1,78.7% (active)
4,CNC(Cc1ccc(Br)cc1)Cc1ccc(Br)cc1,68.1% (active)
5,COCCCNC(=O)CSc1nnc(Nc2ccccc2Cl)s1,80.1% (active)
6,CCCn1c(C2CCCCC2)nc2c(c(=O)c3ccccc3n2C)c1=O,12.9% (inactive)
7,O=C(NC1CCCC1)c1nc(-c2cccs2)no1,79.1% (active)
8,Cc1ccc(-c2nc(COC(=O)c3cc(Cl)c[nH]3)cs2)cc1,34.1% (inactive)
9,COC(=O)c1sccc1NS(=O)(=O)c1cc(Cl)cc(Cl)c1,7.22% (inactive)
10,FC(F)(F)c1ccccc1Oc1ccc2c(C3CC3)noc2n1,92.9% (active)
11,Cc1cc(C)n(-c2cccc(CN(C)Cc3nc(-c4ccc5c(c4)OCO5)no3)c2)n1,45.7% (inactive)
12,CCc1c(C)nc(-c2cccc(C(F)(F)F)c2)nc1N1CCNCC1,33.2% (inactive)
13,CCCN(CC(=O)N(Cc1ccccc1)Cc1sccc1C)C(=O)Nc1ccc(C(=O)OCC)cc1,89.4% (active)
14,O=C1NC(=S)NC(=O)C1=Cc1ccc(OCc2ccc(Cl)cc2)cc1,97.1% (active)
15,O=S(=O)(Nc1ccc(Cl)c(Cl)c1)c1cccs1,20.9% (inactive)
16,O=C(Nc1cccc(Cl)c1)Oc1ccccc1-c1ccccc1,17.6% (inactive)
17,Cc1nc(CCNC(=O)c2cc(COc3ccc4c(c3)CCCC4)on2)sc1C,67.7% (active)
18,Oc1cccc(OCc2cccc(C(F)(F)F)c2)c1,89.2% (active)
19,Cc1cc(=O)[nH]c(-n2nc(C)cc2N)n1,101% (active)
20,CC(=O)Nc1ccc(CC(=O)OCc2ccc(F)cc2)cc1,37.7% (inactive)
21,O=C(Cc1c(F)cccc1Cl)Nc1nc2c(s1)CCCC2,95.5% (active)
22,Cc1csc(Nc2ccc(Cl)cc2)[n+]1-c1ccc(Cl)cc1,16% (inactive)
23,O=c1[nH]c2ccccc2n1CCCSc1nnc(COc2ccccc2Cl)o1,42.5% (inactive)

row,Structure (SMILES),inhibition
1,O=S(=O)(Nc1ccc(Br)cc1Cl)c1ccc(F)cc1,50.5% (active)
2,Cc1ncsc1CCC(=O)N1CCC(C(=O)Nc2cccc(-c3ccco3)c2)CC1,86.6% (active)
3,O=C(NCCc1ccc(O)cc1)Nc1cccc2c1CCCC2,7.1% (inactive)
4,Cc1cc(=O)[nH]c(-n2nc(-c3cccs3)cc2NC(=O)c2ccccc2C)n1,98.2% (active)
5,CCCCS(=O)(=O)N(C)Cc1ccc(-c2ccc(Br)cc2)o1,83.2% (active)
6,c1coc(-c2cc(CSc3nnc(Cc4cccs4)n3C3CC3)no2)c1,-54.4% (inactive)
7,O=S(=O)(Nc1nc2ccccc2s1)c1ccccc1,57.6% (active)
8,N#CC(C(=S)Nc1ccccc1)=C1NN=C2CCCCCN21,41.7% (inactive)
9,CCCOC(=NCCCN(C)C)NC(=O)c1ccc(Cl)c(Cl)c1,43.6% (inactive)
10,CCOc1ccccc1C(=O)Oc1ccc2ccc(O)cc2c1,40.6% (inactive)
11,O=C(OCc1cc(-c2ccc(F)cc2F)on1)C1CC1,38.6% (inactive)
12,O=C(Sc1cccc2cccnc12)c1ccccc1Cl,92.5% (active)
13,Fc1ccccc1-c1nnc(-c2ccc3c(c2)OCO3)o1,-0.93% (inactive)
14,Nc1ccc(Oc2ccc(N)cc2)cc1,-13.3% (inactive)
15,COc1ccc(OCc2nc(CSCc3ccc(F)cc3)cs2)cc1,50.8% (active)
16,CC1Cc2ccccc2N1Sc1ccc([N+](=O)[O-])cc1 (stereo not drawn),58.6% (active)
17,Cc1ccc2nc3sc(C(=O)O)cc3cc2c1,7.83% (inactive)
18,CCCCCCc1ccc(C(=O)Nc2ccc(-n3nc(OC)nc3-c3ccc4c(c3)OCO4)cc2)cc1,56.7% (active)
19,FC(F)(F)c1cc(-c2ccc(Cl)cc2)nc(-n2cccn2)n1,61.6% (active)
20,NC(=S)NN=Cc1ccc(C2C=CCC2)s1 (stereo not drawn),84.9% (active)
21,O=C1C=C2C(=CCOC2O)O1 (stereo not drawn),98.2% (active)
22,CC(NC(=O)c1ccc(Br)o1)C12CC3CC(CC(C3)C1)C2 (stereo not drawn),0.12% (inactive)
